According to PubChem BioAssay (NCI):
The panel holds about 79,000 compounds, 15% with a hit somewhere; the sample as a whole holds those more often. Values without a mark were called inactive. Active and inactive are the calls of the source. Rule as the data show it: active = growth inhibition above about 70%; inactive = the rest.

Key:
[1] = NCI Yeast Anticancer Drug Screen. Data for the rad50 strain (AID 155);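 also: 0% = growth of vehicle-only cultures of the same strain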; details: S. cerevisiae rad50 strain growth inhibition; at 50.0 µM; hits give high values
Outline: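 Genetically altered yeast (DNA repair pathway); compound treatment; growth inhibition vs vehicle ctrl.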

[2] = NCI Yeast Anticancer Drug Screen. Data for the mec2-1 strain (AID 157); details: S. cerevisiae mec2-1 strain, at 50.0 µM, hits give high values
Outline: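 Each compound was tested on mec2-1 yeast, a strain altered in DNA damage repair or cell cycle control. Growth inhibition is reported relative to vehicle.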

[3] = NCI Yeast Anticancer Drug Screen. Data for the sgs1 mgt1 strain (AID 161);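 also: 0% = growth of cultures given vehicle only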; details: S. cerevisiae sgs1 mgt1 strain, at 50.0 µM, hits give high values
Outline: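 Genetically altered yeast, compound exposure, growth inhibition relative to vehicle.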

[4] = NCI Yeast Anticancer Drug Screen. Data for the cln2 rad14 strain (AID 165);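 also: 0% = growth equal to vehicle treated cultures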; details: S. cerevisiae cln2 rad14 strain, at 50.0 µM, hits give high values
Outline: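 Test compounds were added to cln2 rad14 yeast cultures; inhibition of growth was then determined by comparison with vehicle treatment.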

[5] = NCI Yeast Anticancer Drug Screen. Data for the bub3 strain (AID 167); details: S. cerevisiae bub3 mutant strain, at 50.0 µM, hits give high values
Outline: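 Yeast carrying a defined mutation is treated with each compound, and growth is compared with that of vehicle-exposed cells to give inhibition.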

[6] = NCI Yeast Anticancer Drug Screen. Data for the mlh1 rad18 strain (AID 175); details: S. cerevisiae mlh1 rad18 strain growth inhibition; at 50.0 µM; hits give high values
Outline: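 Inhibition values reflect reduced growth of mutant yeast versus vehicle-treated controls following compound exposure; the mutations affect DNA damage repair.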

SMILES	growth inhibition [1]	growth inhibition [2]	growth inhibition [3]	growth inhibition [4]	growth inhibition [5]	growth inhibition [6]
BrCCC[n+]1ccc2ccccc2c1-c1nccc2ccccc12	50.7%	16.1%	54.2%	33.2%	5.05%	49.5%
CCOC(=O)NC(=S)NC(C)c1ccccc1 (configuration not stated)	-10.2%	10.6%	35.5%	-8.85%	15%	1.15%
S=C1SCCCN1c1ccccc1	-6.35%	-4.05%	-4.9%	-14.5%	-9.6%	-20%
O=C(O)C1CCN(Cc2oc(CO)cc(=O)c2O)C1 (configuration not stated)	-31.6%	-19.7%	-19.2%	-1.4%	-24.4%	-2.75%
O=C(Cl)C1CC=C2c3ccccc3CCC2C1C(=O)Cl (configuration not stated)	0.85%	19.1%	8.1%	-3.05%	15.1%	-5.5%
FC(F)(F)C1(C(F)(F)F)OI2(Br)(OC(C(F)(F)F)(C(F)(F)F)c3ccccc32)c2ccccc21	-6.05%	-0.25%	-11.2%	21.2%	-5.3%	27.1%
CC(C)n1c(=O)nc(-c2ccccc2)c2cc3c(cc21)OCO3	27.3%	18.8%	51.4%	7%	47.9%	8.65%
O[C@H]1[C@H]2[C@H](O)C[C@H](CCOCc3ccccc3)CN2C[C@H]1O	-8.15%	7.8%	-3.45%	20%	16%	-22.9%
O=C(/C=N\O)c1ccncc1	-13.8%	-16.9%	-30.8%	-16.1%	-8.65%	-35.7%
COc1ccc(C(CN)c2ccc(N)cc2)cc1 (configuration not stated)	8.8%	10.7%	1.6%	2.9%	-13.4%	-5.05%
Brc1cc2[nH]c(-c3ccccc3)c(Br)c2c(Br)c1Br	59%	36.5%	68.5%	39.2%	14.3%	69%
CCC(C)C(CO)N=Cc1ccccc1O.O.[Cu] (configuration not stated)	65.3%	82.3% (active)	74% (active)	62%	80.2% (active)	83.3% (active)
Cc1cc(=O)oc2ccccc12	8.8%	0.6%	10.9%	-3.1%	4.6%	1.55%
CCOC(=O)Cc1cccnc1N	-3.15%	-9.45%	-19.9%	-3.9%	1%	-2.25%
O=C(COc1ccc(Cl)c(Cl)c1)NCc1cccc(Cl)c1	6.1%	-8.65%	-1.7%	-2.85%	36.4%	30.9%
c1ccc(CC/C(=N/N=C(\CCc2ccccc2)c2ccccc2)c2ccccc2)cc1	10.7%	8.05%	-13.3%	-8.75%	-3%	7.6%
OC1CCSc2ccccc21 (configuration not stated)	28.6%	10.3%	23.9%	9.7%	23.6%	23.2%
Fc1ccc(/C=C/c2ccc(/C=C/c3ccc(F)cc3)nn2)cc1	18.4%	-4.2%	7.8%	-13.1%	5.15%	-1.5%
CCCCCCCC(C(=O)O)C(=O)O	-2.1%	0.4%	10.3%	10.3%	-2.5%	11.5%
CCC(C)(O)c1cnc(CC(C)C)c(=O)n1O (configuration not stated)	55.5%	32.9%	43.3%	38.7%	38.4%	52.2%
CCOC(=O)CCc1c(C)c2c(O)cc(O)cc2oc1=O	3.25%	-3.5%	-19.5%	8.3%	-42.9%	20.7%

SMILES	growth inhibition [1]	growth inhibition [2]	growth inhibition [3]	growth inhibition [4]	growth inhibition [5]	growth inhibition [6]
CC(C)CCC[C@@H](C)[C@H]1CC[C@H]2[C@@H]3CC[C@H]4OC(=O)CC[C@]4(C)[C@H]3CC[C@]12C	-19.4%	-33.9%	-30.4%	-2.2%	-27.7%	-9.85%
O=C(CO)CC(=O)CCC(=O)Nc1cccc([N+](=O)[O-])c1	-4.7%	21.5%	0%	42.8%	-12.3%	-4.35%
Nc1ncnc2c1sc(=S)n2-c1ccccc1	-5.3%	4.55%	13%	-1%	-12.7%	-10.9%
O=C(O)c1cc(=O)c2cc(Cl)ccc2[nH]1	-15.5%	-12.2%	-17.1%	-19%	-9.9%	-1.55%
C=CC1(C(=O)O)CCC(C(C)(C)C)CC1 (configuration not stated)	42.9%	42%	31.6%	36.1%	21.6%	13.3%
CCOC1(c2ccccc2)NC(=O)NC1(OCC)c1ccccc1 (configuration not stated)	14.2%	5.75%	18%	-20.1%	0.05%	-9.6%
CC1=NN(C(=O)CC(=O)Nc2ccc(C(=O)O)cc2)C(=O)C1N=Nc1ccccc1C(=O)O (configuration not stated)	18.1%	18%	6.25%	-6.5%	-1.9%	25.7%
CC(C)(C)C(=O)/C(O)=C\c1ccccc1	-4.25%	6.2%	-12.2%	-10.7%	10.9%	-1.2%
NC(CSCc1ccccc1)P(=O)(O)O (configuration not stated)	8.35%	0.55%	0.2%	-7.45%	-2.45%	-1.55%
O=C(O)CSc1nc2c(Cl)c(Cl)c(Cl)cc2[nH]1	-11.7%	-14.1%	2%	1.6%	13.2%	-9.9%
CC(C)CCCC(C)C1CCC2C3CCC4=CCCCC4(C)C3CCC12C (configuration not stated)	4.6%	33%	27.8%	33.1%	2.45%	50.7%
C=C1CCC1	1.05%	-11.5%	-14.7%	10.6%	6.05%	-3.35%
CC[n+]1ccccc1Br	19.2%	18.6%	10.1%	-7.4%	6.05%	18.6%
C[C@]12CC=CC(=O)[C@@]1(C)CCC(=O)C2	3.45%	0.95%	-9.05%	-25.4%	-4.7%	8.1%
CN(C)S(=O)(=O)c1ccc(Cl)cc1	-1.65%	-4.4%	2.7%	0.3%	-0.2%	-9.3%
CC(=O)Nc1c(Nc2ccccc2)[nH]c(C)nc1=S	-5.55%	-9.35%	-0.25%	-17.4%	-3.1%	-9.8%
CCOC(=O)Nc1cccc(Cl)c1	10.9%	-2.45%	18.9%	9.65%	-7.35%	22.1%
N#CCCc1ccnc2ccccc12	1.7%	-6.4%	1.25%	-43%	-3.8%	-14.8%
O=C(O)c1cc(C(=O)O)cc(S(=O)(=O)NCCO)c1	3.05%	-10.5%	2.1%	-30.2%	3%	5.1%
CN1CCC=C(COC(=O)C(C)(C)C)C1	1.8%	4.9%	-10.9%	7.45%	5.45%	18.4%
CCOC(=O)c1c(NNc2ccccc2)nc2ccccc2c1-c1ccccc1	25.1%	-2.05%	11.1%	22.4%	-10.3%	-1.7%
